In all, about 5,500 compounds went through this assay and about 2,000 (36%) were called active. Roughly 18% stayed inconclusive and do not appear here. Cut-off read from the data, not from the text of the source: active = normalized growth mostly below about 0.91 (no sharp cut-off); inconclusive = no clear call, values can overlap the other calls; inactive = mostly above about 0.92. This is one part of the list.
Assay: chemical genetic growth profiling, strain panel (AID 1159580);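 note: tested at 20 µM; growth read once vehicle control cultures reached saturation at 30 °C; 1 = growth at the plate median or of vehicle wells; lower values mean less growth of the strain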
Details: growth OD

Measured: normalized growth

O=C(O)c1cc(=O)c(O)c2c(O)c(O)ccc2c1
inactive: S. cerevisiae deletion strains, locus YJR075W, strain HOC1, active compounds read low 1.04 | S. cerevisiae deletion strains, locus YKL009W, strain mrt4, active compounds read low 1.04 | S. cerevisiae deletion strains, locus YKL068W, active compounds read low 1.01 | S. cerevisiae deletion strains, locus YKL085W, strain MDH1 (second series), active compounds read low 1.02 | S. cerevisiae deletion strains, locus YKL085W, strain MDH1, active compounds read low 1.02 | S. cerevisiae deletion strains, locus YKL160W, strain elf1, active compounds read low 1.02 | S. cerevisiae deletion strains, locus YKL190W, strain CNB1, active compounds read low 1 | S. cerevisiae deletion strains, locus YKR001C, strain vps1, active compounds read low 1.01 | S. cerevisiae deletion strains, locus YKR026C, strain gcn3, active compounds read low 0.965 | S. cerevisiae deletion strains, locus YKR091W, strain srl3, active compounds read low 0.998 | S. cerevisiae deletion strains, locus YLL001W, strain dnm1, active compounds read low 1 | S. cerevisiae deletion strains, locus YLL026W, active compounds read low 0.992 | S. cerevisiae deletion strains, locus YLL041C, strain sdh2, active compounds read low 0.993 | S. cerevisiae deletion strains, locus YLR027C, strain aat2, active compounds read low 0.998 | S. cerevisiae deletion strains, locus YLR039C, strain RIC1, active compounds read low 1.04 | S. cerevisiae deletion strains, locus YLR058C, strain SHM2, active compounds read low 1.01 | S. cerevisiae deletion strains, locus YLR102C, strain apc9, active compounds read low 1.01 | S. cerevisiae deletion strains, locus YLR113W, strain HOG1, active compounds read low 1 | S. cerevisiae deletion strains, locus YLR221C, strain rsa3, active compounds read low 1.03 | S. cerevisiae deletion strains, locus YLR258W, strain gsy2, active compounds read low 0.993 | S. cerevisiae deletion strains, locus YLR262C, strain YPT6 (second series), active compounds read low 0.942 | S. cerevisiae deletion strains, locus YLR262C, strain YPT6, active compounds read low 0.971 | S. cerevisiae deletion strains, locus YLR268W, strain sec22, active compounds read low 0.987 | S. cerevisiae deletion strains, locus YLR320W, strain mms22, active compounds read low 1 | S. cerevisiae deletion strains, locus YLR330W, strain CHS5, active compounds read low 1 | S. cerevisiae deletion strains, locus YLR342W, strain FKS1 (second series), active compounds read low 1 | S. cerevisiae deletion strains, locus YLR342W, strain FKS1, active compounds read low 0.996 | S. cerevisiae deletion strains, locus YLR357W, strain rsc2, active compounds read low 0.943 | S. cerevisiae deletion strains, locus YLR370C, strain arc18, active compounds read low 0.998 | S. cerevisiae deletion strains, locus YLR371W, strain rom2, active compounds read low 1.03 | S. cerevisiae deletion strains, locus YLR384C, strain iki3, active compounds read low 1.01 | S. cerevisiae deletion strains, locus YLR418C, strain cdc73, active compounds read low 0.946 | S. cerevisiae deletion strains, locus YML016C, strain PPZ1, active compounds read low 0.991 | S. cerevisiae deletion strains, locus YML032C, strain rad52, active compounds read low 1.05 | S. cerevisiae deletion strains, locus YML120C, strain ndi1, active compounds read low 1.01 | S. cerevisiae deletion strains, locus YML124C, strain tub3, active compounds read low 1.01 | S. cerevisiae deletion strains, locus YMR058W, strain fet3, active compounds read low 0.99 | S. cerevisiae deletion strains, locus YMR078C, strain ctf18, active compounds read low 1.03 | S. cerevisiae deletion strains, locus YMR125W, strain sto1, active compounds read low 0.987 | S. cerevisiae deletion strains, locus YMR129W, active compounds read low 1.01 | S. cerevisiae deletion strains, locus YMR205C, strain PFK2, active compounds read low 0.988 | S. cerevisiae deletion strains, locus YMR223W, strain ubp8, active compounds read low 1.05 | S. cerevisiae deletion strains, locus YMR231W, strain pep5, active compounds read low 0.997 | S. cerevisiae deletion strains, locus YMR263W, strain SAP30, active compounds read low 0.999 | S. cerevisiae deletion strains, locus YMR307W, strain GAS1, active compounds read low 1.04 | S. cerevisiae deletion strains, locus YNL067W, strain RPL9B, active compounds read low 1 | S. cerevisiae deletion strains, locus YNL071W, strain lat1, active compounds read low 1 | S. cerevisiae deletion strains, locus YNL128W, strain TEP1, active compounds read low 0.972 | S. cerevisiae deletion strains, locus YNL153C, strain GIM3, active compounds read low 0.98 | S. cerevisiae deletion strains, locus YNL183C, strain NPR1, active compounds read low 0.907 | S. cerevisiae deletion strains, locus YNL209W, strain ssb2, active compounds read low 1 | S. cerevisiae deletion strains, locus YNL233W, strain BNI4, active compounds read low 0.989 | S. cerevisiae deletion strains, locus YNL248C, strain rpa49, active compounds read low 1.04 | S. cerevisiae deletion strains, locus YNL250W, strain rad50, active compounds read low 1.01 | S. cerevisiae deletion strains, locus YNL271C, strain bni1, active compounds read low 0.999 | S. cerevisiae deletion strains, locus YNL298W, strain CLA4, active compounds read low 1.01 | S. cerevisiae deletion strains, locus YNL307C, strain MCK1, active compounds read low 1.04 | S. cerevisiae deletion strains, locus YNL322C, strain KRE1 (second series), active compounds read low 0.981 | S. cerevisiae deletion strains, locus YNL322C, strain KRE1, active compounds read low 1.01 | S. cerevisiae deletion strains, locus YNR049C, strain mso1, active compounds read low 0.993 | S. cerevisiae deletion strains, locus YNR052C, strain pop2, active compounds read low 1.02 | S. cerevisiae deletion strains, locus YOL006C, strain TOP1, active compounds read low 0.984 | S. cerevisiae deletion strains, locus YOL012C, strain htz1 0.622 | S. cerevisiae deletion strains, locus YOL147C, strain pex11, active compounds read low 1.01 | S. cerevisiae deletion strains, locus YOR001W, strain rrp6, active compounds read low 1 | S. cerevisiae deletion strains, locus YOR061W, strain CKA2, active compounds read low 0.995 | S. cerevisiae deletion strains, locus YOR069W, strain VPS5, active compounds read low 1 | S. cerevisiae deletion strains, locus YOR070C, strain gyp1, active compounds read low 1 | S. cerevisiae deletion strains, locus YOR080W, strain dia2, active compounds read low 0.986 | S. cerevisiae deletion strains, locus YOR083W, strain WHI5, active compounds read low 1.02 | S. cerevisiae deletion strains, locus YOR106W, strain vam3, active compounds read low 1.04 | S. cerevisiae deletion strains, locus YOR136W, strain idh2, active compounds read low 1.02 | S. cerevisiae deletion strains, locus YOR144C, strain elg1, active compounds read low 1.01 | S. cerevisiae deletion strains, locus YOR184W, strain ser1, active compounds read low 1.1 | S. cerevisiae deletion strains, locus YOR231W, strain MKK1, active compounds read low 0.987 | S. cerevisiae deletion strains, locus YOR265W, strain rbl2, active compounds read low 0.993 | S. cerevisiae deletion strains, locus YOR270C, strain vph1, active compounds read low 1.01 | S. cerevisiae deletion strains, locus YOR290C, strain snf2, active compounds read low 0.947 | S. cerevisiae deletion strains, locus YOR316C, strain cot1, active compounds read low 1.02 | S. cerevisiae deletion strains, locus YPL051W, strain arl3, active compounds read low 1 | S. cerevisiae deletion strains, locus YPL055C, strain LGE1, active compounds read low 0.964 | S. cerevisiae deletion strains, locus YPL078C, strain atp4, active compounds read low 1.02 | S. cerevisiae deletion strains, locus YPL106C, strain sse1, active compounds read low 0.964 | S. cerevisiae deletion strains, locus YPL240C, strain hsp82, active compounds read low 1 | S. cerevisiae deletion strains, locus YPL241C, strain CIN2, active compounds read low 1.01 | S. cerevisiae deletion strains, locus YPL256C, strain CLN2, active compounds read low 0.968 | S. cerevisiae deletion strains, locus YPR119W, strain clb2, active compounds read low 1.01 | S. cerevisiae deletion strains, locus YPR141C, strain kar3, active compounds read low 1.01 | S. cerevisiae deletion strains, locus YPR163C, strain tif3, active compounds read low 1.02 | S. cerevisiae deletion strains, locus YPR167C, strain met16, active compounds read low 1.01 | S. cerevisiae deletion strains, strain wtn01, active compounds read low 0.998 | S. cerevisiae strains, strain wild type, active compounds read low 1

From PubChem BioAssay AID1159580 (chemical genetic matrix, 2015)
